In PubChem BioAssay (NCI):
This is part of a sample that, as a whole, favours compounds with a hit. Of some 79,000 tested, about 15% had one in any assay. A number with no mark means an inactive call. Active and inactive are the calls of the source. Cut-off read from the data, not from the text of the source: active = growth inhibition above about 70%; inactive = the rest.

Experiment: NCI Yeast Anticancer Drug Screen. Data for the rad50 strain (AID 155);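 note: 0% = growth of vehicle-only cultures of the same strain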
Settings: S. cerevisiae rad50 strain growth inhibition, stronger effect = higher value
Protocol: Growth inhibition of yeast strains with defined genetic alterations is measured as a screen for potential anti-cancer activity. Selected strains with alterations in DNA damage repair or cell cycle control were exposed to compounds and growth inhibition was measured relative to vehicle treated controls. The strain used in this assay is rad50

[1] = at 5.0 µM (retest, dose inferred, filed as 0.5)
[2] = at 50.0 µM (retest, dose inferred, filed as 5.0)

Molecule COc1ccc2c(Cc3c4ccccc4cc4ccccc34)cncc2c1O has a growth inhibition (at 1.2 µM) of 4%, a growth inhibition (at 3.7 µM) of 6% and a growth inhibition [1] of 51%. The growth inhibition (at 11.0 µM) was 26%, the growth inhibition (at 33.0 µM) was 68% and the growth inhibition [2] was 98% (active). For the same molecule, the growth inhibition (at 50.0 µM) was 93.9% (active) and the growth inhibition (at 100.0 µM) was 90% (active).
For C=Cc1c(C)c(O)cc2c1-c1ccc(O)c(C)c1CC2, the growth inhibition (at 1.2 µM) was -20%, the growth inhibition (at 3.7 µM) was -3% and the growth inhibition [1] was 46%. For the same molecule, the growth inhibition (at 11.0 µM) was 12%, the growth inhibition (at 33.0 µM) was 97% (active) and the growth inhibition [2] was 75% (active). The growth inhibition (at 50.0 µM) was -24.6% and the growth inhibition (at 100.0 µM) was 99% (active).
Work on Clc1ccc(C(c2ccc(Cl)cc2)N2CCNCC2)cc1 yielded a growth inhibition (at 1.2 µM) of -3%, a growth inhibition (at 3.7 µM) of -1% and a growth inhibition [1] of 38%. For the same molecule, the growth inhibition (at 11.0 µM) was 6%, the growth inhibition (at 33.0 µM) was 67% and the growth inhibition [2] was 95% (active). The growth inhibition (at 50.0 µM) was 92% (active) and the growth inhibition (at 100.0 µM) was 97% (active).
In the case of CC1C=CN(N(C)C)C2=C1C(=O)c1cnccc1C2=O (stereo not given), the growth inhibition (at 1.2 µM) is reported as 31%, the growth inhibition (at 3.7 µM) is reported as 68% and the growth inhibition [1] is reported as 81% (active). For the same molecule, the growth inhibition (at 11.0 µM) was 86% (active), the growth inhibition (at 33.0 µM) was 93% (active) and the growth inhibition [2] was 93% (active). The growth inhibition (at 50.0 µM) was 85% (active) and the growth inhibition (at 100.0 µM) was 96% (active).
Work on OC(c1ccc(Br)cc1)(c1cccs1)C1CC1 (stereo not given) yielded a growth inhibition (at 1.2 µM) of 3%, a growth inhibition (at 3.7 µM) of 21% and a growth inhibition [1] of 57%. For the same molecule, the growth inhibition (at 11.0 µM) was 56%, the growth inhibition (at 33.0 µM) was 94% (active) and the growth inhibition [2] was 100% (active). For the same molecule, the growth inhibition (at 50.0 µM) was 91.2% (active) and the growth inhibition (at 100.0 µM) was 94% (active).
